Source: PubChem (National Center for Advancing Translational Sciences (NCATS))
Tau fluor counter: counter-screen for tau fibril formation inhibitors. tau K18 P301L Alexa594 fluorescence, heparin fibrillization. Potency, µM (highest dose often 57.7 µM). 0.93% of 280,000 active; note: nearly all actives have a fitted effect of over 55% in size
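Human tau K18 P301L (15 uM unlabeled, 0.24 uM Alexa 594-labeled) in 100 mM sodium acetate pH 7 with 20 uM heparin, 6 hr at 37 C. ThT 30 uM added, 1 hr ambient; Alexa 594 FP and total fluorescence read at 555/632 nm.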
KinaseGlo FLuc: counter-screen: inhibitors of Kinase-Glo firefly luciferase. Potency, µM (doses to about 38.3 µM), actives largely listed as inhibitors. 0.28% of 200,000 active. Kinase-Glo luciferase, ATP luminescence, 8 min; note: nearly all actives have a fitted effect of over 60% in size
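Substrate mix (final 50 mM imidazole pH 7.2, 50 mM KCl, 7 mM MgCl2, 10 uM ATP, 0.01% Tween 20, 0.05% BSA) plus pin-tool compound, then Kinase-Glo detection mix; 8 min ambient, luminescence read.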
NPSR antagonist: neuropeptide S receptor (human) antagonism, cAMP; Q6W5P4; CHO-NPSR cells, cAMP TR-FRET, antagonist mode; Potency, µM (series often up to 38.3 µM), hits mostly inhibitors; 1% of 220,000 active; AID 1461; note: nearly all actives have a fitted effect of over 50% in size
Target sequence (Q6W5P4 whole entry, looked up): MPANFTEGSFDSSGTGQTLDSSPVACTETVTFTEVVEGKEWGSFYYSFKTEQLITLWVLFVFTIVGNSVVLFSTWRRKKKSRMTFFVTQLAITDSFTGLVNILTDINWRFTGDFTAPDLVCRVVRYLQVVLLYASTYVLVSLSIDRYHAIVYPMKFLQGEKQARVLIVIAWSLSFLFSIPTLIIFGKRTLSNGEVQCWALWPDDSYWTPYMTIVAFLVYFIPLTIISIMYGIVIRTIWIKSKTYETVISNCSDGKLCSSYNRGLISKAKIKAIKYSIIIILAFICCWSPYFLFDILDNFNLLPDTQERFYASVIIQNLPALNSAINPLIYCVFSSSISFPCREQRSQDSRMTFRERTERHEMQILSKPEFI
Tau fibril ThT: inhibitors of human tau fibril formation, thioflavin T binding | P10636 | recombinant tau K18 P301L (four-repeat tau fragment), heparin-induced fibrillization, ThT fluorescence | Potency, µM (doses to about 57.4 µM), usual class: inhibitors | 2.1% of 270,000 active | AID 1460; note: nearly all actives have a fitted effect of over 55% in size
Target sequence (P10636 561-689 P618L limits assumed): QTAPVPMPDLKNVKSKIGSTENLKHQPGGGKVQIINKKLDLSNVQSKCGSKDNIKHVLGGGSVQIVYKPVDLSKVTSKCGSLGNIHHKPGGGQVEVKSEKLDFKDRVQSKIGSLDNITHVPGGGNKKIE
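Heparin-induced (20 uM) aggregation of recombinant human K18 P301L tau, 15 uM unlabeled with 0.24 uM labeled, pH 7 acetate buffer, 6 hr at 37 C with compound. Fibrils quantified by 30 uM ThT fluorescence after 1 hr ambient incubation.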
Tau FP inhib: inhibitors of human tau fibril formation | P10636 | K18 P301L tau heparin fibrillization, Alexa594 FP, 6 h | Potency, µM (series often up to 57.7 µM), actives largely listed as inhibitors | 0.39% of 280,000 active | AID 1468; note: nearly all actives have a fitted effect of over 55% in size
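Read-out: fluorescence polarization of Alexa 594-labeled tau (0.24 uM), 555 nm excitation, 632 nm emission. Mixtures held 15 uM unlabeled K18 P301L, compound and 20 uM heparin, pH 7 acetate buffer, incubated 6 hr at 37 C.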
Hits are given with their value; 0 = inactive; ? = inconclusive; - = not tested or not shown; [ ] = remark or other dose. Only some compounds are listed: those with a hit (about 3.3% of all), similar ones and a draw of the others. Calls come from the whole dose curve; as a rule, active = well fitted curve in the direction sought with a large enough effect; inconclusive = small, poorly fitted or top-dose-only effect, or another doubt; inactive = no such curve, though single readings can be large; an effect the other way counts as inactive or inconclusive.

SMILES	Tau fluor counter	KinaseGlo FLuc	NPSR antagonist	Tau fibril ThT	Tau FP inhib
Clc1ccc(/C(Cc2nc3ccccc3[nH]2)=N\Nc2ccccc2)cc1	13µM[quencher]	-	?	?	0
O=C(c1cccs1)c1no[n+]([O-])c1C(=O)c1cccs1	?	0	?	?	?
COc1cc(/C=C2\SC(c3ccccc3)=NC2=O)cc(Cl)c1O	?	?	0	4.47µM	?
Cc1nn(-c2ccccc2)c2c1C1(C(=O)N3c4c(cccc41)C(C)CC3(C)C)C(C#N)=C(N)O2 (stereo unspecified)	?	0	0	?	?
COc1cc2c(=O)n(Cc3ccccc3)c(=O)n(CC(=O)Nc3cc(C(F)(F)F)ccc3Cl)c2cc1OC	0	-	-	0	?
COc1ccc(OC)c(/C=C/C(=O)N2C(=O)c3cccc(N)c3C2=O)c1	0	0	0	14µM	?
Cc1[nH]c2ccccc2c1C1(O)C(=O)N(Cc2ccccc2Cl)c2ccccc21 (stereo unspecified)	?	-	-	?	0
Cc1cccc(NC(=O)/C=C/c2cccs2)n1	0	13µM	0	0	0
CCOC(=O)C1=C(C)NC2(O)c3ccccc3C(=O)C12O (stereo unspecified)	0	0	0	0	0
NC(=O)c1c(NC(NC(=O)c2ccco2)C(=O)c2ccc(Cl)cc2)sc2c1CCCC2 (stereo unspecified)	?	0	0	25µM	0
N#CC1=C2SCN(Cc3ccco3)CN2C(=O)CC1c1cccc2ccccc12 (stereo unspecified)	0	0	0[7.67 µM]	18µM	?
NC(=O)CSc1nc2ccc(NC(=O)COc3ccccc3)cc2s1	0	-	-	0	0
Cc1ccc2oc(=O)c3cc(C(=O)N(Cc4ccccc4)C(C)C)sc3c2c1	0	-	-	0	0
Cn1c(=O)c2c(nc(N/N=C/c3cccnc3)n2Cc2ccccc2)n(C)c1=O	0	-	0[7.67 µM]	0	0
CCOc1ccc(-c2[nH]ncc2-c2csc(C)n2)c(O)c1	0	-	0	0	0
O=C1C=C(N2CCN(C3=CC(=O)CCC3)CC2)CCC1	0	0	0	25.1µM	?
CCC(C)C(=O)O[C@H]1C[C@@H](C)C=C2C=C[C@H](C)[C@H](CC[C@@H]3C[C@@H](O)CC(=O)O3)C21 (stereo partly specified)	0	0	-	0	0
Cc1ccc(/C(O)=C/C(=O)C(=O)NNC(=O)C(O)(c2ccccc2)c2ccccc2)cc1	0	0	0	0	0
CCCSCCCNC(=O)c1sc2nc(C)cc(C)c2c1-n1cccc1	0	-	-	0	0
COC(=O)C1=NOC2(C=C(Br)C(OC)=C(Br)C2=O)C1 (stereo unspecified)	0[11.6 µM]	-	-	3.98µM	?
CC(C)(C)C1CCC(=NNc2ccc(S(N)(=O)=O)cc2[N+](=O)[O-])CC1 (stereo unspecified)	?	0	?	13µM	0
CC(=O)c1cc(-c2ccccc2)[nH]c1N1CCOCC1	0	0	0	32µM	?
O=C(Oc1cccc(C(=S)N2CCOCC2)c1)c1cc([N+](=O)[O-])cc([N+](=O)[O-])c1	20µM[quencher]	0	0	?	0
O=C(c1ccccc1)c1ccc2nc(Nc3cc(Cl)ccc3O)c3nncn3c2c1	17.8µM[quencher]	-	-	0	?
O=C(NCCn1cc(SCc2ccccc2Cl)c2ccccc21)c1cccs1	3.16µM[quencher]	-	-	0	?
SMILES	Tau fluor counter	KinaseGlo FLuc	NPSR antagonist	Tau fibril ThT	Tau FP inhib
O=C1C2=C(Nc3ccccc3SC2c2ccc(C(F)(F)F)cc2)c2ccccc21 (stereo unspecified)	2.8µM[quencher]	-	-	?	10µM
O=C(NCCn1cc(SCc2ccccc2)c2ccccc21)c1cccs1	5.62µM[quencher]	-	-	?	?
COc1cc(/C=N/NC(=O)C(Cc2c[nH]c3ccccc23)NC(=O)OCc2ccccc2)cc([N+](=O)[O-])c1O (stereo unspecified)	?	0	0	12.6µM	?
O=C(Oc1ccc(Br)cc1C(=S)N1CCCC1)c1ccccc1F	0	0	0	?	0
COc1ccc(N2CCN(c3ncnc4nc[nH]c34)CC2)cc1	0	0	0	18µM	0
CC1=C(C#N)C(c2ccccc2)C2=C(N1)c1ccccc1C2=O (stereo unspecified)	25µM[quencher]	0	0	13µM	0
O=C(CSc1nc2ccccc2n1Cc1ccc(F)cc1)N1CCN(c2ccc(F)cc2)CC1	0	-	-	0	0
CC1CCc2c(cc(-c3ccccc3)n2-c2ccc(C(=O)NC(C)C)cc2)C1 (stereo unspecified)	?	-	-	?	11µM
O=[N+]([O-])c1cc(C=Nc2ccc3ccccc3c2)ccc1Br	0	0	0	?	0
COc1ccc(Nc2nc(-c3cccs3)nc3ccccc23)cc1	10µM[quencher]	0	0	?	0
O=[N+]([O-])c1cc(Cl)ccc1N1CCN(c2ccccc2O)CC1	16µM[quencher]	0	0	14µM	0
COC(=O)C1=C(C(=O)OC)[C@@H]2N(Cc3ccccc3)c3ccccc3[C@@]23C[C@@H](C(=O)OC)N(S(=O)(=O)c2ccc(C)cc2)C3=N1	0[11.6 µM]	0[7.66 µM]	-	0[11.5 µM]	0[11.6 µM]
O=C(CSc1nnc(CNc2ccccc2)o1)N1CCc2ccccc21	0	0	0	0	0
Cc1ccc(Cl)cc1NC(=O)c1cc(S(=O)(=O)N2CCOCC2)cn1C	0	-	-	0	0
O=S1(=O)[C@H]([C@H]2CC3c4ccccc4C2c2ccccc23)[C@@H](N2CCCCC2)[C@@H]1c1ccccc1	-	0[7.66 µM]	-	-	-
NC(=S)n1[nH]c(-c2ccc([N+](=O)[O-])cc2)c(N=Nc2ccccc2[N+](=O)[O-])c1=O	0	0	0	?	0
Cc1cc(C)cc(NC(=O)C2CCCN2S(=O)(=O)c2ccc3nc(-c4ccccc4)[nH]c3c2)c1 (stereo unspecified)	14.1µM[quencher]	-	-	0	?
O=C(Nc1ccc(F)cc1)Nc1csc2c1CCCC2	7.1µM[quencher]	-	-	?	0
CSc1ccc(CCNC(=O)c2ccc(CS(=O)(=O)c3ccc(Br)cc3)o2)cc1	0	-	-	0	0
Cc1nnc(N/N=C/c2ccc(-c3ccccc3F)o2)n1N	?	-	0	13µM	0
Oc1cc2c(cc1O)C1c3ccc(O)c(O)c3OCC1(O)C2 (stereo unspecified)	?	?	0	4µM	25µM
CC(C)(C)NC(=S)NCC1CC1	0	-	0	0	0
C=CCn1c(NC(=O)c2ccc(Br)o2)c(S(=O)(=O)c2ccccc2)c2nc3ccccc3nc21	0	0	0	20µM	?
CCOc1cc(Br)cc(C2NC(=O)c3c(sc4c3CCN(C)C4)N2)c1O (stereo unspecified)	0	-	-	16µM	0
O=C(Oc1cccc(C(=S)N2CCOCC2)c1)c1cccc([N+](=O)[O-])c1	?	0	0	?	0
CCOC(=O)c1[nH]c2ccccc2c1NC(=O)c1ccccc1OCC	14µM[quencher]	-	-	?	0
COc1ccc(-n2c(-c3ccc(Cl)cc3)c[n+]3c2CCc2ccccc2-3)cc1	0	0	0	0	0
Cc1ccc(NCC(=O)N/N=C/c2ccncc2)cc1	0	0	0	0	0
CCOc1cc(/C=N/Nc2ccc(C(=O)O)cc2)ccc1OC(=O)c1ccccc1C	0.708µM[quencher]	-	0	-	?
